Compound activity: PubChem BioAssay, National Center for Advancing Translational Sciences (NCATS)
L3MBTL1 inh = blocks human L3MBTL1 | Potency, µM (top dose mostly 57.1 µM), actives largely listed as inhibitors | Q9Y468 | actives 0.66% (n = 230,000) | AlphaScreen L3MBTL1–H3K9me1 peptide binding; also: nearly all actives have a fitted effect of over 60% in size
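First, the protein-peptide complex forms for 30 min at room temperature (L3MBTL1 50 nM, biotinylated H3K9me1 peptide 75 nM). Next, compounds are pin-transferred and incubated 30 min. Finally, AlphaScreen beads are added and read after 30 min.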
POLK inh = DNA polymerase kappa (human) inhibition. purified Pol kappa, fluorescent DNA synthesis assay, 10 min. Q9UBT6. actives 0.53% (n = 400,000). Potency, µM (top dose mostly 107 µM), most hits filed as inhibitors
Target sequence (Q9UBT6 whole entry, looked up): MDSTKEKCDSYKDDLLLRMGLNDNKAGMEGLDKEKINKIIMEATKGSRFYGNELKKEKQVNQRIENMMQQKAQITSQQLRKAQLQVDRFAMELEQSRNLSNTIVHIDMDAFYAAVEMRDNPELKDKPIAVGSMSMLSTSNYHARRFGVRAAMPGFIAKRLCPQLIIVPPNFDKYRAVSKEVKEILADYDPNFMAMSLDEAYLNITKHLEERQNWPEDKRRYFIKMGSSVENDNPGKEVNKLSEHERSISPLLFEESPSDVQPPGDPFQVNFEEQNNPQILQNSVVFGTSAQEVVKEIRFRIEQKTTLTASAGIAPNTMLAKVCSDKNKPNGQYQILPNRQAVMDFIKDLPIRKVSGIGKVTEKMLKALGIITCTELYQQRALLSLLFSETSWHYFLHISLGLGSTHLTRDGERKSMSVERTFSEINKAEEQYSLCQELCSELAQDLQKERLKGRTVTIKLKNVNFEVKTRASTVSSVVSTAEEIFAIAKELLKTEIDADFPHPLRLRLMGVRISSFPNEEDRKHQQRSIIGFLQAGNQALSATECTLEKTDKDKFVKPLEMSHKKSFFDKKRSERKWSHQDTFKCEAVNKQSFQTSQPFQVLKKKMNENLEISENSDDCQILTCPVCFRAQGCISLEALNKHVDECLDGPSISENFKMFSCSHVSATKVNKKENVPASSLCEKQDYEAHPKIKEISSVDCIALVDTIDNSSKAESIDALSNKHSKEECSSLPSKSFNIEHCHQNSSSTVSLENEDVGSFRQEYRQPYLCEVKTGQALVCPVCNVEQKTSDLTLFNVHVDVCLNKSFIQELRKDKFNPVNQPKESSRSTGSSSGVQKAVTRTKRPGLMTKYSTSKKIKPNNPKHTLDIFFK
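Pol kappa 10 nM + cpd, 15 min RT; start w/ substrate 50 nM final; fluorescence kinetic read, 0 and 10 min. Neg ctrl: buffer, no enzyme.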
POLI inh = inhibitors of human DNA polymerase iota; Q9UNA4; Pol iota fluorescent replication assay, 10 min; Potency, µM (titrated, usually from 115 µM), usual class: inhibitors; actives 1% (n = 390,000)
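Pol iota at 10 nM preincubated 15 min with compounds at room temperature; reaction started with fluorescent substrate, 50 nM final. Fluorescence read kinetically at 0 and 10 min; buffer-only wells as negative control.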
POLB inh = inhibitors of human DNA polymerase beta; P06746; Potency, µM (series often up to 114 µM), hits mostly inhibitors; Pol beta primer extension/strand displacement, fluorescence kinetic; AID 485314; actives 1.3% (n = 340,000)
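Reaction started by 50 nM substrate onto compound-treated Pol beta (10 nM, 15 min preincubation, room temperature); plates read at 0 min and 10 min. Normalized concentration-effect data fitted by four-parameter Hill equation.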
POLH inh = blocks human DNA polymerase eta activity | recombinant Pol eta, fluorescent DNA replication assay | AID 588591 | Potency, µM (titrated, usually from 114 µM), usual class: inhibitors | Q9Y253 | actives 1.2% (n = 390,000)
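Fluorescent replication assay: 50 nM final substrate added after a 15 min room-temperature compound preincubation with 10 nM enzyme. Signal taken at 0 min and again at 10 min.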
Large screens that a line does not name were inactive. In the library only some 2.4% were active in any assay of this set; here they are far more common. Calls follow the shape of the dose curve; as a rule, active = well fitted curve in the direction sought with a large enough effect; inconclusive = small, poorly fitted or top-dose-only effect, or another doubt; inactive = no such curve, though single readings can be large; an effect the other way counts as inactive or inconclusive.

Oc1ccc(-c2nnc(Nc3cccc(O)c3)c3ccccc23)cc1	none
Cc1cc(C)c2c(=O)[nH]c(SCC(=O)c3ccc(C)c(C)c3)nc2n1	POLB inh 18µM
NC(=O)C[C@H]1NC(=O)[C@H](CCC(=O)O)NC(=O)c2cc([N+](=O)[O-])cc(I)c2NCCC[C@@H](C(N)=O)NC1=O	POLK inh inconclusive, POLI inh inconclusive, POLH inh 35µM
COc1ccc(-c2csc(NC(=O)c3cccc(N4C(=O)CCC4=O)c3)n2)cc1C	none (no result: L3MBTL1 inh)
CC(=O)Nc1ccc(S(=O)(=O)O)c2cc(S(=O)(=O)O)c(N=Nc3ccc(N=Nc4ccc(S(=O)(=O)O)cc4)c4ccc(S(=O)(=O)O)cc34)c(O)c12	POLK inh 1.4µM, POLI inh 3.2µM (no result: L3MBTL1 inh, POLB inh, POLH inh)
Cc1sc2nc(CSC(C)C(=O)Nc3ccccn3)[nH]c(=O)c2c1C (configuration not stated)	POLH inh 71µM (no result: POLB inh)
O=C(O)c1cc(N/N=C/c2ccc(N3CCOCC3)s2)ccc1Cl	L3MBTL1 inh 20µM, POLK inh 28µM, POLI inh 13µM, POLB inh 32µM, POLH inh 11µM
COc1ccc(NC(=O)c2ccccc2N2C(=O)C3C4C=CC(C5CC45)C3C2=O)c(OC)c1 (configuration not stated)	none (no result: L3MBTL1 inh)
O=C(Nc1ccccc1)c1nc[nH]c1C(=O)NCCCNC(=O)c1[nH]cnc1C(=O)Nc1ccccc1	none (no result: POLB inh)
Cc1cc(Cl)n2c(nc3ccccc32)c1C#N	POLI inh 22.4µM, POLB inh 89.1µM, POLH inh 39.8µM
COc1ccc(C2/C=C\CN(CC(C)C)C(C)C(=O)N2Cc2ccc(F)cc2)cc1 (configuration not stated)	none (no result: L3MBTL1 inh, POLB inh, POLH inh)
O=C1OCCC1N(C(=O)C1CC1)c1cccc(Cl)c1 (configuration not stated)	none (no result: L3MBTL1 inh, POLI inh, POLB inh, POLH inh)
Cc1ccc2c(CC(=O)Nc3ccc(S(=O)(=O)N4CCCCC4C)cc3)coc2c1 (configuration not stated)	none (no result: L3MBTL1 inh)
CCOC(=O)c1c(C)oc2nc(C)nc(NCCCN3CCN(c4ccccc4)CC3)c12	none (no result: L3MBTL1 inh)
CCOC(=O)c1c(NC(=O)c2cc(C(C)C)on2)sc(C)c1C	none (no result: L3MBTL1 inh)
CCCCn1c(=O)[nH]c2nc3cc(N)ccc3nc2c1=O	POLI inh 1.26µM, POLB inh 5.62µM
O=c1c2ccccc2sn1-c1ccc(S(=O)(=O)N2CCOCC2)cc1	none (no result: L3MBTL1 inh, POLB inh, POLH inh)
Cc1cc(C)c(S(=O)(=O)Nc2cc(SCC(=O)O)c(O)c3ccccc23)cc1C	L3MBTL1 inh inconclusive, POLI inh 20µM, POLH inh 35µM
Cc1cccc[n+]1CC(=O)/C=C1\N(C)c2ccccc2C1(C)C	none
CC1CC=CC2C1C(=O)N(Cc1ccccc1)C2c1ccc(F)c(Br)c1 (configuration not stated)	none (no result: L3MBTL1 inh, POLB inh, POLH inh)
NC(=O)C[C@@H]1NC(=O)[C@H](CCC(=O)O)NC(=O)c2cc([N+](=O)[O-])cc(I)c2OCC[C@@H](C(N)=O)NC1=O	POLK inh inconclusive, POLH inh 35µM
CCOc1ccc(NS(=O)(=O)c2ccc3[nH]cc(C(=O)N(CC)CC)c(=O)c3c2)cc1	POLI inh inconclusive, POLH inh 20µM
N#Cc1ccccc1OCC(=O)Nc1ccc(S(=O)(=O)N2CCOCC2)cc1	none (no result: POLB inh)
CC(C)C[C@H](NC(=O)CN(C)C(=O)[C@H](Cc1ccccc1)NC(=O)[C@H](Cc1ccccc1)NC(=O)[C@H](CCC(N)=O)NC(=O)[C@H](CCC(N)=O)NC(=O)[C@@H]1CCCN1C(=O)[C@H](CCCCN)NC(=O)[C@@H]1CCCN1C(=O)[C@@H](N)CCCN=C(N)N)C(=O)N[C@@H](CCS(C)(=O)=O)C(N)=O	none (no result: L3MBTL1 inh, POLI inh, POLB inh, POLH inh)
CCCC1=NN2C(=N)/C(=C\c3ccc(OCCOc4ccc(NC(C)=O)cc4)c(OC)c3)C(=O)N=C2S1	POLB inh inconclusive, POLH inh 79.4µM (no result: L3MBTL1 inh)
C[C@@H]1NC(=O)c2cc([N+](=O)[O-])cc(I)c2NCCCC[C@@H](C(N)=O)NC(=O)[C@H](CCC(=O)O)NC1=O	POLK inh inconclusive, POLI inh 40µM, POLH inh 22µM
CCOC(=O)c1c(NC(=O)C2C3C=CC(C3)C2C(=O)O)sc2c1CCCC2 (configuration not stated)	POLB inh inconclusive
COc1cc2c(C#N)c(N3CCN(C)CC3)nc(N)c2c(N)n1	none (no result: L3MBTL1 inh, POLK inh, POLI inh, POLH inh)
O=C(Nc1nnc(SCC(=O)N2CCOCC2)s1)C1CC(=O)N(c2ccccc2)C1 (configuration not stated)	none (no result: L3MBTL1 inh)
O=C(Nc1ccc2oc(-c3ccccc3F)nc2c1)c1ncn[nH]1	POLB inh inconclusive (no result: L3MBTL1 inh)
CCCCn1c(SCC(=O)c2ccc(OC)cc2OC)nc2cc(S(N)(=O)=O)ccc21	L3MBTL1 inh inconclusive, POLK inh inconclusive, POLI inh 45µM, POLB inh 40µM, POLH inh 25µM
Cc1sc2nc(CSc3nc4ccccc4s3)[nH]c(=O)c2c1C	L3MBTL1 inh inconclusive, POLB inh 40µM (no result: POLK inh, POLI inh, POLH inh)
Cc1ccc(Nc2nc(N)nc(N)c2S(=O)(=O)c2ccccc2)cc1	none (no result: L3MBTL1 inh)
Cc1ccc(Cl)cc1NC(=S)N(Cc1ccco1)C(C)c1cccs1 (configuration not stated)	POLI inh 79.4µM (no result: L3MBTL1 inh)
Cn1nc(N2CCN(S(=O)(=O)c3ccccc3)CC2)c(=O)n(C)c1=O	none (no result: POLB inh)
COc1ccc(NC(=O)c2cc(-c3ccc(C)o3)nc3ccccc23)c(OC)c1	none (no result: L3MBTL1 inh, POLB inh)
CCOC(=O)NC1(Nc2cccc(Cl)c2)Oc2ccccc2O1	POLK inh inconclusive, POLI inh 25µM
COc1ccc(-c2cc(C(F)(F)F)nc(SCC(=O)NCc3ccc(Cl)cc3)n2)cc1	none (no result: L3MBTL1 inh)
O=C(O)c1ccc2ncsc2c1	L3MBTL1 inh 10µM, POLI inh 4µM
O=S(c1ccccc1)c1ccc2nnnn2n1 (configuration not stated)	none (no result: L3MBTL1 inh, POLI inh, POLB inh, POLH inh)
C=CCn1c(NC(=O)c2ccccc2Cl)c(C#N)c2nc3ccccc3nc21	L3MBTL1 inh inconclusive, POLI inh inconclusive, POLH inh 32µM
Cc1cc(C)c2c(=O)[nH]c(SCC(=O)Nc3ccccc3)nc2n1	none
Nn1c(SCC(=O)Nc2cc(C(F)(F)F)ccc2Cl)nncc1=O	POLK inh inconclusive, POLI inh 79.4µM, POLH inh inconclusive (no result: L3MBTL1 inh)
COc1cc(NC(=O)c2cnc(N)s2)cc(C(=O)Nc2cccc(C(F)(F)F)c2)c1	POLI inh 2.2µM (no result: L3MBTL1 inh)
N#CC1=C(N)SC(N)=C(C#N)C1c1ccoc1	L3MBTL1 inh 5.01µM, POLB inh 7.08µM (no result: POLK inh, POLI inh, POLH inh)
COc1cc(/C=C2\C(=N)N3N=C(C)SC3=NC2=O)cc(Cl)c1OCCOc1ccc(NC(C)=O)cc1	POLI inh inconclusive, POLH inh 89.1µM (no result: L3MBTL1 inh)
NC(=O)c1ccnc2c(O)cccc12	L3MBTL1 inh 14µM, POLI inh inconclusive (no result: POLB inh)
NC(=O)NN=C1c2cc(S(=O)(=O)N3CCOCC3)ccc2-c2ccc(S(=O)(=O)N3CCOCC3)cc21	none (no result: L3MBTL1 inh, POLB inh, POLH inh)
O=C(Cc1cccc2ccccc12)NN1C(=O)CSC1=S	POLI inh inconclusive
